What all share (conditions): mRNA level, 48 h; actives raise or lower the signal
Read-out in experiment [1]: Early growth response protein 1 (EGR1) transcription factor, EGR1 (gene 1958)
Description: LTEA_HepaRG_EGR1: Life Technologies and Expression Analysis (LTEA) Assay for Early growth response protein 1 (EGR1) transcription factor using HepaRG (AID 2283490). In a few lines: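 Differentiated human HepaRG cells in serum-free induction medium were exposed in duplicate for 48 h to eight concentrations (top 100 uM, half-log steps) in 0.5% DMSO. EGR1 mRNA was quantified by qRT-PCR, normalized to ACTB, GAPDH and POLR2A, and fitted bidirectionally versus DMSO.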

Read-out in experiment [2]: Ezrin (EZR), EZR (gene 7430)
The experiment in a line: LTEA_HepaRG_EZR: Life Technologies and Expression Analysis (LTEA) Assay for Ezrin (EZR) using HepaRG (AID 2283491). In a few lines: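 Read-out is EZR transcript level by qRT-PCR, normalized to three housekeeping genes and fitted bidirectionally against the DMSO control. Human HepaRG cells received test chemicals for 48 h at eight half-log concentrations up to 100 uM in 0.5% DMSO.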

Read-out in experiment [3]: Cytochrome P450 3A7 (Homo sapiens) (UniProt P24462)
The experiment in a line: LTEA_HepaRG_CYP3A7: Life Technologies and Expression Analysis (LTEA) Assay for CYP3A7 using HepaRG (AID 2283492). The procedure, abridged: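 CYP3A7 transcript measured by qRT-PCR (ACTB, GAPDH, POLR2A normalization) after 48 h chemical exposure of HepaRG cells in duplicate. Eight half-log concentrations, maximum 100 uM, 0.5% DMSO vehicle; bidirectional curve fitting against DMSO baseline.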

Read-out in another experiment: CYP3A5 (gene 1577)
The experiment in a line: LTEA_HepaRG_CYP3A5: Life Technologies and Expression Analysis (LTEA) Assay for CYP3A5 using HepaRG (AID 2283493). The procedure, abridged:
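Differentiated HepaRG cells in serum-free induction medium were dosed 48 h with test chemicals (8-point half-log series, top 100 uM, 0.5% DMSO, duplicate). CYP3A5 mRNA measured by qRT-PCR, normalized to ACTB, GAPDH, POLR2A; bidirectional fit versus DMSO.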

Read-out in experiment [4]: Fatty Acid-Binding Protein 1 (FABP1), FABP1 (gene 2168)
The experiment in a line: LTEA_HepaRG_FABP1: Life Technologies and Expression Analysis (LTEA) Assay for Fatty Acid-Binding Protein 1 (FABP1) using HepaRG (AID 2283494). The procedure, abridged:
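Differentiated human HepaRG cells were exposed in duplicate for 48 h in serum-free induction medium to 8-point half-log concentration series topping at 100 uM in 0.5% DMSO. FABP1 mRNA measured by TaqMan qRT-PCR, normalized to ACTB/GAPDH/POLR2A; bidirectional fit versus DMSO.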

Read-out in experiment [5]: Cytochrome P450 4A22 (Homo sapiens) (UniProt Q5TCH4)
The experiment in a line: LTEA_HepaRG_CYP4A22: Life Technologies and Expression Analysis (LTEA) Assay for Cytochrome P450 4A22 (CYP4A22) using HepaRG (AID 2283495). The procedure, abridged:
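Gene expression measured by qRT-PCR against three housekeeping genes (ACTB, GAPDH, POLR2A), with gain or loss fitted relative to 0.5% DMSO vehicle. HepaRG cultures received 48 h chemical treatment, top concentration 100 uM, half-log steps, duplicate wells.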

Read-out in experiment [6]: Cytochrome P450 7A1 (Homo sapiens) (UniProt P22680)
Description: LTEA_HepaRG_CYP7A1: Life Technologies and Expression Analysis (LTEA) Assay for Cytochrome P450 7A1 (CYP7A1) using HepaRG (AID 2283496). The procedure, abridged: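 Gene expression endpoint in human HepaRG liver cells treated for 48 h with test chemicals (up to 100 uM, 0.5% DMSO). Values come from bidirectional concentration-response fitting versus DMSO.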

Read-out in experiment [7]: Glutathione S-Transferase (GSTA2), GSTA2 (gene 2939)
Description: LTEA_HepaRG_GSTA2: Life Technologies and Expression Analysis (LTEA) Assay for Glutathione S-Transferase (GSTA2) using HepaRG (AID 2283497). In a few lines:
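Human HepaRG cells, plated 48 h, then exposed in serum-free induction medium for 48 h to eight half-log concentrations up to 100 uM in 0.5% DMSO, duplicate. GSTA2 mRNA by qRT-PCR, normalized to ACTB/GAPDH/POLR2A; bidirectional fit versus DMSO.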

Read-out in experiment [8]: Glutamate-cysteine ligase catalytic (GCLC), GCLC (gene 2729)
The experiment in a line: LTEA_HepaRG_GCLC: Life Technologies and Expression Analysis (LTEA) Assay for Glutamate-cysteine ligase catalytic (GCLC) using HepaRG (AID 2283498). In a few lines: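 Differentiated human HepaRG cells, plated 48 h then switched to serum-free induction medium, were exposed in duplicate for 48 h to 8 half-log concentrations topping at 100 uM in 0.5% DMSO. GCLC mRNA was quantified by qRT-PCR against ACTB, GAPDH and POLR2A.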

Read-out in experiment [9]: growth arrest and DNA damage 45 (GADD45G), GADD45G (gene 10912)
The experiment in a line: LTEA_HepaRG_GADD45G: Life Technologies and Expression Analysis (LTEA) Assay for growth arrest and DNA damage 45 (GADD45G) using HepaRG (AID 2283499). The procedure, abridged:
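GADD45G transcript level by qRT-PCR (housekeeping-normalized: ACTB, GAPDH, POLR2A) after 48 h chemical treatment of a single HepaRG lot in serum-free induction medium; eight-point half-log series up to 100 uM in 0.5% DMSO, duplicates, up- or down-regulation scored.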

The source made the active and inactive calls. How the source made its calls: active means hit-call score of the fitted dose curve at least 0.9, where 1 is the maximum; inactive means score below 0.9.

Cytochrome P450 3A7 (Homo sapiens), sequence (P24462 whole entry, looked up): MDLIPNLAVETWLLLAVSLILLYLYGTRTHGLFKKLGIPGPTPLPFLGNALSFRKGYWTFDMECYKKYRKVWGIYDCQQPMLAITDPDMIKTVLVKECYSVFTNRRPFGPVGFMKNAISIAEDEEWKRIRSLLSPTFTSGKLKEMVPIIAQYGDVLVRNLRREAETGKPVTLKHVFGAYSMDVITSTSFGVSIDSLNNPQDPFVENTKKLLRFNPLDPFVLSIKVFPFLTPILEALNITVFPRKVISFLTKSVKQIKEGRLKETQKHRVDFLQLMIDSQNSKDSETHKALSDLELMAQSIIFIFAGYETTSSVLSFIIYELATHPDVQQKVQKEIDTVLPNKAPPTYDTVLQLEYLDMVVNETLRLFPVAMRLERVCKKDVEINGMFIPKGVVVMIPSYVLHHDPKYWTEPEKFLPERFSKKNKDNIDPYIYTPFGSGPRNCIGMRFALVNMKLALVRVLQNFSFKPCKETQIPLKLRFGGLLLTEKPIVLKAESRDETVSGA

By AC50 is commonly meant the concentration at which the activity in the assay is half-maximal. In the case of `O=C(Nc1ccccc1-c1ccc(Cl)cc1)c1cccnc1Cl`, the outcome (in [1]; in experiment [2]; in [3]; with CYP3A5 (gene 1577); in experiment [5]; in experiment [7]) was inactive. In experiment [8], the compound was classed as inactive. The AC50 is 33.9 µM (active) in experiment [4] and 17 µM (active) in experiment [6].

As to `CCCC(=NOCC)C1=C(O)CC(CC(C)SCC)CC1=O` (stereo not drawn), the result (in experiment [1]; in [2]; in experiment [3]; in the experiment with CYP3A5 (gene 1577); in [4]; in [5]) was inactive. The result in experiment [6], in experiment [7] and in experiment [8] was inactive.

With `COc1cc(OC)nc(NC(=O)NS(=O)(=O)c2ncccc2OCC(F)(F)F)n1`, the compound was classed as inactive (in experiment [1]; in experiment [3]; in the experiment with CYP3A5 (gene 1577); in experiment [4]; in experiment [6]; in experiment [7]). For the same compound, the outcome in experiment [8] was inactive. The half-maximal activity concentration (AC50) in [2] was 0.239 µM (active); in experiment [5], 0.628 µM (active).

In the case of `CSC(=O)c1c(C(F)F)nc(C(F)(F)F)c(C(=O)SC)c1CC(C)C`, the compound was called inactive (in experiment [1]; in [2]; in the experiment with CYP3A5 (gene 1577); in experiment [6]; in [8]). The AC50 in [3] is 12.6 µM (active); in experiment [4] it was 9.87 µM (active); in experiment [5], 80.7 µM (active); in experiment [7] it was 88.2 µM (active).

For `COP(=O)(OC)O/C(C)=C/C(=O)N(C)C`, the outcome (in experiment [1]; in experiment [2]; in experiment [3]; with CYP3A5 (gene 1577); in experiment [4]; in experiment [5]) was inactive. Besides, the compound was called inactive in experiment [6], in experiment [7] and in experiment [8].

In the case of `CN=C=S`, the outcome (in [1]; in experiment [2]; in [3]; with CYP3A5 (gene 1577); in experiment [4]; in experiment [5]) was inactive. For the same compound, the compound was called inactive in experiment [6], in [7] and in [8].

Regarding `Nc1c(Cl)c(F)nc(OCC(=O)O)c1Cl`, the compound was called inactive (in experiment [1]; in experiment [2]; in [3]; with CYP3A5 (gene 1577); in [4]; in [5]). Further, the result in experiment [6], in [7] and in [8] was inactive.

As for `CCCCC(C#N)(Cn1cncn1)c1ccc(Cl)cc1` (stereo not drawn), the compound was called inactive (in [1]; in experiment [2]; with CYP3A5 (gene 1577); in [6]; in experiment [7]; in experiment [8]). In addition, the AC50 was 3.89 µM (active) in [3], 13.1 µM (active) in [4] and 51.8 µM (active) in experiment [5].

Take `Cc1cnc(C2=NC(C)(C(C)C)C(=O)N2)c(C(=O)O)c1` (stereo not drawn): the outcome (in experiment [1]; in [2]; in experiment [3]; with CYP3A5 (gene 1577); in experiment [4]; in experiment [5]) was inactive. The outcome in experiment [6], in experiment [7] and in [8] was inactive.

On to `Nc1cnn(-c2ccccc2)c(=O)c1Cl`, for which the compound was classed as inactive (in experiment [1]; in [2]; in experiment [3]; with CYP3A5 (gene 1577); in experiment [4]; in [5]). Also, the outcome in experiment [6], in experiment [7] and in experiment [8] was inactive.

For `CCCN(CC)CC1COC2(CCC(C(C)(C)C)CC2)O1` (stereo not drawn), the call (in experiment [1]; in experiment [2]; in experiment [3]; with CYP3A5 (gene 1577); in experiment [4]; in experiment [5]) was inactive. The call in [6], in experiment [7] and in experiment [8] was inactive.

As for `COC(=O)c1c(C(F)F)nc(C(F)(F)F)c(C2=NCCS2)c1CC(C)C`, the compound was classed as inactive (in experiment [1]; in experiment [2]; with CYP3A5 (gene 1577); in experiment [4]; in [5]; in [6]). Moreover, the call in experiment [7] and in [8] was inactive. In experiment [3], the concentration at half-maximal activity (AC50) is 50 µM (active).

Turning to `O=c1n(Cl)c(=O)n(Cl)c(=O)n1Cl`, the call (in [1]; in experiment [2]; in experiment [3]; with CYP3A5 (gene 1577); in experiment [4]; in experiment [5]) was inactive. Besides, the outcome in experiment [6], in experiment [7] and in experiment [8] was inactive.

`Clc1nc(Cl)nc(Nc2ccccc2Cl)n1`: the compound was called inactive (in experiment [1]; in [2]; in experiment [3]; in the experiment with CYP3A5 (gene 1577); in experiment [4]; in [5]). For the same compound, the call in [6], in [7] and in experiment [8] was inactive.

`CCOc1nc(F)cc2nc(S(=O)(=O)Nc3c(Cl)cccc3Cl)nn12`: the outcome (in [1]; in [2]; with CYP3A5 (gene 1577); in experiment [4]; in [5]; in experiment [7]) was inactive. Moreover, the outcome in [8] was inactive. The half-maximal activity concentration (AC50) was 9.92 µM (active) in experiment [3] and 36.7 µM (active) in [6].

`CCOP(=O)(OCC)Oc1nc(Cl)c(Cl)cc1Cl`: the AC50 in experiment [1] is 83.4 µM (active); in experiment [3], 92.1 µM (active); in experiment [4] it was 82.6 µM (active); in [5] it was 90.1 µM (active); in experiment [6], 83.8 µM (active); in experiment [7], 75.5 µM (active). For the same compound, the AC50 in experiment [8] is 84.1 µM (active). In addition, the call (in [2]; with CYP3A5 (gene 1577)) was inactive.

For `C=C(C)CN(CC)c1c([N+](=O)[O-])cc(C(F)(F)F)cc1[N+](=O)[O-]`, the result (in [1]; in experiment [2]; in [3]; with CYP3A5 (gene 1577); in experiment [5]; in experiment [6]) was inactive. The outcome in experiment [7] and in [8] was inactive. For the same compound, in experiment [4], the AC50 is 50 µM (active).

In the case of `OC(c1ccc(Cl)cc1)(c1ccc(Cl)cc1)C(Cl)(Cl)Cl`, the call in experiment [1], in experiment [2], in experiment [5] and in experiment [8] was inactive. In addition, the AC50 in experiment [3] was 83.5 µM (active); with CYP3A5 (gene 1577), 50 µM (active); in experiment [4], 63.2 µM (active); in [6] it was 75.9 µM (active); in experiment [7] it was 77.3 µM (active); in experiment [9], 87.7 µM (active).

The record behind these values is PubChem BioAssay (EPA / NIEHS).
